Assay [1] in a line: optical density shifts of acrAB sulA E. coli – strain DRC41, OD650, 48 h, E. coli filamentation inducer project, primary screen (AID 1152).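 Note: E. coli MC1000 strain DRC41 lacking acrAB efflux pump and sulA.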 As to conditions: higher = more signal, called active from +8 up or from −8 down.
Assay [2] in a line: probe aLefty1 binding on compound microarray – biochemical, small-molecule microarray, 635/667 nm fluorescence, primary screen (AID 1153).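 Note: score merges spot fluorescence with signal-to-noise ratio from the scanned slide images.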 The conditions noted are these: higher = more signal.
Assay [3] in a line: plasmodial surface anion channel blockers, osmotic lysis – cell-based, P. falciparum Indochina, OD700, 1 h, primary screen (AID 1154). The conditions noted are these: P. falciparum Indochina infected RBC osmotic lysis, higher = more signal, called active from +8 up or from −8 down.
A short description of assay [4]: plasmodial surface anion channel blockers, osmotic lysis – cell-based, P. falciparum Indochina, OD700, 2 h, primary screen (AID 1155).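 Note: lysis reports solute entry through the parasite surface anion channel PSAC.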 As to conditions: P. falciparum Indochina infected erythrocytes, higher = more signal, called active from +8 up or from −8 down.
Assay [5] in a line: changes in parasitized red cell lysis, either direction – P. falciparum Indochina, OD700, 3 h, PSAC antagonist project, primary screen (AID 1156). As to conditions: P. falciparum-infected erythrocytes, osmotic lysis, higher = more signal, called active from +8 up or from −8 down.
Assay [6] in a line: plasmodial surface anion channel blockers, osmotic lysis – cell-based, P. falciparum Indochina, OD700, 18 h, primary screen (AID 1157). The conditions noted are these: P. falciparum Indochina infected erythrocytes, osmotic lysis OD700, 18 h; higher = more signal, called active from +8 up or from −8 down.
Assay [7] can be described thus: S6 kinase pathway phospho-S6 level changes – cell-based, A549, cytoblot, luminescence, serum-stimulated, primary screen (AID 1158).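 Note: serum-stimulated A549 lung adenocarcinoma cells; signal is phosphorylated S6 detected by cytoblot immunostaining with HRP secondary.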 As to conditions: 5 h, higher = more signal.
Assay [8] deals with NADPH oxidase 2 (Homo sapiens) (UniProt P04839). Nature of the assay: compounds shifting NOX2 Amplex Red fluorescence – cell-based, HEK293-NOX2, PMA-stimulated, NOX inhibitor project, primary screen (AID 1159). Note: test concentration not given here. As to conditions: 45 min, higher = more signal, called active from +8 up or from −8 down.
Assay [9] deals with NADPH oxidase 4 (Homo sapiens) (UniProt Q9NPH5). Kind of assay: compounds shifting NOX4 Amplex Red fluorescence – cell-based, HEK293-NOX4, tetracycline-induced, NOX inhibitor project, primary screen (AID 1160). The conditions noted are these: HEK293-NOX4, Amplex Red H2O2 fluorescence, 45 min; higher = more signal, called active from +8 up or from −8 down.
The target of assay [10] is NADPH oxidase 5 (Homo sapiens) (UniProt Q96PH1). Kind of assay: compounds shifting NOX5 Amplex Red fluorescence – cell-based, HEK293-NOX5, NOX inhibitor project, primary screen (AID 1161). The conditions noted are these: HEK293-NOX5, ionomycin, 45 min, higher = more signal.
A short description of assay [11]: compound effects on lung adenocarcinoma cell viability – A549, calcein-AM fluorescence, 48 h, basal, profiling panel (AID 1162). Note: test concentration not given here. As to conditions: higher = more signal.
The nature of assay [12]: compound effects on differentiated 3T3-L1 adipocyte viability – cell-based, 3T3-L1 adipocytes, calcein-AM fluorescence, 48 h, basal, profiling panel (AID 1163). Note: test concentration not given here. The conditions noted are these: 3T3-L1 adipocytes viability, higher = more signal.
Assay [13] is described as follows: compound effects on hepatocellular carcinoma cell viability – HepG2, calcein-AM fluorescence, 48 h, basal, profiling panel (AID 1164). Note: test concentration not given here. The conditions noted are these: higher = more signal.
Assay [14] in a line: compound effects on multiple myeloma cell viability – MM1S, calcein-AM fluorescence, 48 h, basal, profiling panel (AID 1165). Note: test concentration not given here. The conditions noted are these: higher = more signal.
Assay [15] can be described thus: calcein-AM signal in unstimulated myeloma cells – cell-based, calcein-AM fluorescence, 48 h, PK04 Diversity Set, profiling panel (AID 1166).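 Note: cells grown under basal conditions without added stimulus; test concentration not given here.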 The conditions noted are these: RPMI8226 myeloma viability, higher = more signal.
Assay [16] in a line: JC-1 mitochondrial signal, unstimulated HepG2 cells – cell-based, JC-1 fluorescence, 24 h, 100 nL compound, profiling panel (AID 1167). Note: test concentration not given here. As to conditions: HepG2 mitochondrial potential, higher = more signal.
Assay [17] in a line: JC-1 mitochondrial signal, unstimulated adipocytes – cell-based, JC-1 fluorescence, 3T3-L1 adipocytes, 24 h, 100 nL compound, profiling panel (AID 1168). Note: test concentration not given here. As to conditions: JC-1 mitochondrial fluorescence, higher = more signal, called active from +8 up or from −8 down.
Assay [18] can be described thus: JC-1 mitochondrial signal, unstimulated myeloma cells – cell-based, JC-1 fluorescence, RPMI8226, 24 h, 100 nL compound, profiling panel (AID 1169). Note: test concentration not given here. The conditions noted are these: JC-1 mitochondrial potential fluorescence, higher = more signal.
Assay [19] is described as follows: JC-1 mitochondrial signal, unstimulated MM1S myeloma – cell-based, JC-1 fluorescence, 24 h, 100 nL compound, profiling panel (AID 1170). Note: test concentration not given here. As to conditions: MM1S mitochondrial potential, higher = more signal.
Assay [20] can be described thus: resazurin metabolic signal in A549 cells – cell-based, resazurin fluorescence, 24 h, PK04 Diversity Set, profiling panel (AID 1171). Note: test concentration not given here. The conditions noted are these: A549 viability, higher = more signal, called active from +8 up or from −8 down. Background: The colour change of resazurin is a common sign of viable cells or microbes.

Activity calls are given as the source filed them.

Sequence of NADPH oxidase 2 (Homo sapiens) (P04839 whole entry, looked up): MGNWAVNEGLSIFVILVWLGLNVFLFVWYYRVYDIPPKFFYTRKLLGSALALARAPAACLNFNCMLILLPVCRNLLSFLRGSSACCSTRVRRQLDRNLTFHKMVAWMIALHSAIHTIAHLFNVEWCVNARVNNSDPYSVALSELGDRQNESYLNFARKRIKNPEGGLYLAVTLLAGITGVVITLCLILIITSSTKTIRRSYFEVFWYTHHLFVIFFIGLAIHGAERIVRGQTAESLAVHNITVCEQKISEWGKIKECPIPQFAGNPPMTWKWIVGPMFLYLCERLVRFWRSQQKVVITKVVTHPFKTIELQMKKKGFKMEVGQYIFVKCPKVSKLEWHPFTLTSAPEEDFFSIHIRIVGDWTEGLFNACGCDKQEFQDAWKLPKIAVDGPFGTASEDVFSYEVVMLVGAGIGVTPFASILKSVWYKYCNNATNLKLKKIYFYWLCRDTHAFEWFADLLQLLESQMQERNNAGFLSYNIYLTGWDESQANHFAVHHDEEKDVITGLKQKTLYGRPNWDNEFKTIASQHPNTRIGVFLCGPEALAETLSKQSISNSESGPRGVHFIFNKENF
Sequence of NADPH oxidase 4 (Homo sapiens) (Q9NPH5 whole entry, looked up): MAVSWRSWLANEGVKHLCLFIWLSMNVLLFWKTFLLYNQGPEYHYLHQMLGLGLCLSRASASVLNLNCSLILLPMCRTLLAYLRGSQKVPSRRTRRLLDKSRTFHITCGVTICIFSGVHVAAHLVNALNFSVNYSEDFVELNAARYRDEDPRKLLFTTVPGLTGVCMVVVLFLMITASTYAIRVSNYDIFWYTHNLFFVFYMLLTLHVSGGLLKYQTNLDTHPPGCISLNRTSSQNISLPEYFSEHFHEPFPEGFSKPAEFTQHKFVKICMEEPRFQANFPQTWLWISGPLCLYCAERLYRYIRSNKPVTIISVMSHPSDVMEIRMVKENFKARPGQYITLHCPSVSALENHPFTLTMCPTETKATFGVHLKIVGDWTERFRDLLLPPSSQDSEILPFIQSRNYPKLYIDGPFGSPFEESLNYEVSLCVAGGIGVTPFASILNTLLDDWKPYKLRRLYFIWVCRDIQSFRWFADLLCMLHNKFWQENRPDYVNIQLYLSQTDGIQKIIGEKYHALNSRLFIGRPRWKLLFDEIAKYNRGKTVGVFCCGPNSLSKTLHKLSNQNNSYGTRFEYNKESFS
Sequence of NADPH oxidase 5 (Homo sapiens) (Q96PH1 whole entry, looked up): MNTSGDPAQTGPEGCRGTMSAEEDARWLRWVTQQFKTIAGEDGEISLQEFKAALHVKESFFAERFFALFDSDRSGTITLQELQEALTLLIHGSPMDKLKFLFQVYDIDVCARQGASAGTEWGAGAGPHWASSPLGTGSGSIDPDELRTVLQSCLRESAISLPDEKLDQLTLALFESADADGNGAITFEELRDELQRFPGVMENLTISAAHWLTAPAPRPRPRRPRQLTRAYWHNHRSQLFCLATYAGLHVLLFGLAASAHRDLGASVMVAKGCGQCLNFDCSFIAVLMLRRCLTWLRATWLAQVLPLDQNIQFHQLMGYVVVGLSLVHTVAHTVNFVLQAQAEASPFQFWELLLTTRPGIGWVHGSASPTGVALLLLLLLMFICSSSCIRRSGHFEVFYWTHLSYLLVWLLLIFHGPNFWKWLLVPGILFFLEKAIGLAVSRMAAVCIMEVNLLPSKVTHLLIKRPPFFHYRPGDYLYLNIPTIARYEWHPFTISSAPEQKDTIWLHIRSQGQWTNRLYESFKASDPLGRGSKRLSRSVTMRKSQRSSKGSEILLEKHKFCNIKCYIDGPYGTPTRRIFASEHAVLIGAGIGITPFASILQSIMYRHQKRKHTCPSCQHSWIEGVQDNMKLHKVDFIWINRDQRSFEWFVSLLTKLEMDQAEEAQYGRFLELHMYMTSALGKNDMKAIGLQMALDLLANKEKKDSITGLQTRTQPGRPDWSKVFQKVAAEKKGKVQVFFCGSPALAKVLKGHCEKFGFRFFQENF

In the case of `COc1ccc([Si](C)(C)[C@@H]2[C@@H](CCO)O[C@]3(C(=O)N(Cc4ccc(NC(C)=O)cc4)c4ccccc43)[C@H]2C)cc1`, the z-score is 0.694 (inactive) in assay [1]; 23 (active) in assay [3]; 7.13 (inactive) in assay [4]; -0.199 (inactive) in [5]; 0.0087 (inactive) in assay [6]; 0.339 in assay [7]. Also, the z-score in assay [8] is -0.371 (inactive); in assay [9], -0.0308 (inactive); in assay [10], 0.207; in [11] it was -1.98; in assay [12] it was 1.37; in [13] it was -2.77. Moreover, the z-score in [14] is -2.47; in assay [15], -3.9; in [16], -1.29; in assay [17] it was -0.0969 (inactive); in assay [18] it was -1.18; in assay [19], -1.93. The z-score in [20] is -3.2 (inactive). The same molecule came in with a composite z-score in assay [2] of 0.16.
With `CCOC(=O)[C@H](CC(C)C)NC(=O)CCC1CC(OC(=O)NCc2cccc3ccccc23)CC2(CCCC(COC(=O)NCCN3CCOCC3)O2)O1` (stereo not given in full), the z-score in assay [1] was -2.17 (inactive); in assay [3] it was -0.839 (inactive); in [4] it was -0.655 (inactive); in assay [5], -2.08 (inactive); in assay [6], -0.709 (inactive); in assay [7], 0.0369. Besides, the z-score in assay [8] is 0.428 (inactive); in [9], 0.647 (inactive); in [10], -0.0177; in assay [11] it was 0.609; in assay [12] it was 0.0174; in [13], -0.667. In addition, the z-score is 0.109 in assay [14]; -0.275 in assay [15]; -0.084 in assay [16]; -1.16 (inactive) in [17]; -0.268 in [18]; -0.166 in [19]. The z-score in [20] is 1.29 (inactive). In [2], the composite z-score was -0.275.
Take `COC(=O)[C@@]1(Cc2ccccc2)[C@H]2c3cc(C(=O)N4CCCC4)n(Cc4ccccn4)c3C[C@H]2CN1C(=O)c1ccccc1`: the z-score is -1.04 (inactive) in assay [1]; 2.24 (inactive) in [3]; 0.278 (inactive) in assay [4]; 2.27 (inactive) in assay [5]; 1.03 (inactive) in [6]; 0.741 in assay [7]. Moreover, the z-score is 0.401 (inactive) in assay [8]; -1.83 (inactive) in assay [9]; -3.72 in assay [10]; -0.935 in assay [11]; 1.91 in [12]; -0.924 in assay [13]. Moreover, the z-score in assay [14] was -0.0789; in [15] it was -1.72; in [16], 1.06; in assay [17], 0.339 (inactive); in [18], -0.16; in assay [19], 0.333. Also, the z-score in assay [20] is -1.53 (inactive). The same molecule returned a composite z-score in [2] of 1.27.
With `COc1ccc(O[C@H]2C=C[C@@H](c3ccccc3)O[C@@H]2COC(=O)CCC(C)=NOC(C)CN2CCCCc3nc(C)c(C)cc32)cc1` (stereo not given in full), the z-score in assay [1] was 0.233 (inactive); in [3], 21.7 (active); in assay [4], 3.58 (inactive); in assay [5], 1.68 (inactive); in assay [6] it was 1.15 (inactive); in assay [7], -0.0603. The z-score was -2.04 (inactive) in assay [8]; -0.369 (inactive) in assay [9]; -0.824 in assay [10]; -0.294 in [11]; -0.471 in assay [12]; 0.197 in assay [13]. Further, the z-score in assay [14] is -1.35; in assay [15], -0.666; in [16], 0.775; in assay [17], -0.313 (inactive); in assay [18], -0.508; in [19] it was -0.903. Besides, the z-score in assay [20] is 1.61 (inactive). This molecule showed a composite z-score in assay [2] of -0.584.
Regarding `C[C@@H]1CCC2C(=O)N(Cc3ccccc3)C[C@@H](O)CN2[C@H]1c1ccc(Br)cc1` (stereo not given in full), the z-score is -0.732 (inactive) in assay [1]; 0.167 (inactive) in assay [3]; -0.875 (inactive) in [4]; -0.75 (inactive) in [5]; -0.567 (inactive) in assay [6]; 0.805 in assay [7]. For the same molecule, the z-score is 0.615 (inactive) in assay [8]; -0.146 (inactive) in [9]; -0.836 in assay [10]; 0.247 in [11]; 0.13 in assay [12]; 0.229 in [13]. Besides, the z-score in assay [14] is 0.314; in assay [15], 0.447; in [16], 0.687; in [17], 0.303 (inactive); in assay [18] it was -0.878; in assay [19], 1.35. In addition, the z-score in assay [20] is 0.269 (inactive). Further, in assay [2], the composite z-score is -0.0573.
